Targets with a hit are over-represented here; the source holds about 8,800 in all. About 0.5% of all pairs of compound and target were hits.
Key:
Experiment in all cases: log2 fold change, soluble protein after heating vs DMSO (PISA); higher = thermal stabilisation; K562 lysate, 10 uM; active = over 0.2 and 3.5 SD of the protein, either way, in both replicates (recomputed)
[1] = compound: C1=CC=C(C=C1)[C@H](COC2=CC3=C(C=C2)NC(=O)N3)NC(=O)C4=CC=CN(C4=O)CC5=CC(=C(C=C5)F)F
In short: (§1)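 Log-two fold change in thermal stability relative to solvent controls is reported from duplicates. For each sample, crude K562 extract from dounce-homogenised pellets in PBS pH 7.4 with 1 mM MgCl2, at 1 mg/mL protein, was treated with 10 μM compound for 30 min. Aliquots heated for 3 min across 48°C-58°C were pooled, brought to 0.5% NP-40 at 4°C and cleared at 21,000xg for 90 min. The supernatant was quantified by TMTpro 16plex LC-MS/MS with channel sums equalised.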

[2] = compound: CC1=C(SC2=C1C(=N[C@H](C3=NN=C(N32)C)CC(=O)N)C4=CC=C(C=C4)Cl)C
In short: as §1

[3] = compound: CC1=C2C(=CC=C1)N=C(N(C2=O)C3=CC=CC=C3C)CN4C=NC5=C(N=CN=C54)N
In short: as §1

[4] = compound: Cc1sc2c(c1C)C(c1ccc(Cl)cc1)=N[C@@H](CC(=O)OC(C)(C)C)c1nnc(C)n1-2
In short: as §1

[5] = compound: c1ccc([C@@H]2C[C@H]2NC2CCNCC2)cc1
In short: as §1

Measured: log2 fold change

PLA2G4B isoform 6 (UniProt P0C869)
Chain of UniProt P0C869 (P0C869 whole entry, looked up): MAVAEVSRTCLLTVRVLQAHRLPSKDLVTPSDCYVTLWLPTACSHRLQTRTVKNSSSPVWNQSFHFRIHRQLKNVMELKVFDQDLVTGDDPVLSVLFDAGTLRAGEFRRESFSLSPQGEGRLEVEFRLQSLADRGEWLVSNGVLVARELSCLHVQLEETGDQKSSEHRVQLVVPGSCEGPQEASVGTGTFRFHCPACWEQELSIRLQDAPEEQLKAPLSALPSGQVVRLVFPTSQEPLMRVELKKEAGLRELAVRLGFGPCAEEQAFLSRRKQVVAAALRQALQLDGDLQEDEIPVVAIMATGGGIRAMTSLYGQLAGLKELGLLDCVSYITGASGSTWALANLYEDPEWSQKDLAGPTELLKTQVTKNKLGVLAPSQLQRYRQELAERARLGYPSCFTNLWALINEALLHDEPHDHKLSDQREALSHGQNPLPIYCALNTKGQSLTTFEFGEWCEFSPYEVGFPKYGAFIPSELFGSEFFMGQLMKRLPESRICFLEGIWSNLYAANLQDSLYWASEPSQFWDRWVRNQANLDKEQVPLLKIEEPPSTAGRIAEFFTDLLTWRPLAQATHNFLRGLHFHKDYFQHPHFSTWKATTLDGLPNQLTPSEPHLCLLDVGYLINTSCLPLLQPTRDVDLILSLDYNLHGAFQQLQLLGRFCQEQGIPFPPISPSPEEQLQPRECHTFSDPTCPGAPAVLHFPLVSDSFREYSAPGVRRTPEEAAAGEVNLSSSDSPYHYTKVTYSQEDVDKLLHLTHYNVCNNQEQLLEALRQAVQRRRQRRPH
inactive: [1] -0.003 | [2] 0.024 | [3] -0.052 | [4] 0.099 | [5] -0.019

PHKA2 (UniProt P46019)
inactive: [1] -0.111 | [2] 0.028 | [3] 0.052 | [4] 0.021 | [5] 0.038

PREP (UniProt P48147)
Chain of UniProt P48147 (P48147 whole entry, looked up): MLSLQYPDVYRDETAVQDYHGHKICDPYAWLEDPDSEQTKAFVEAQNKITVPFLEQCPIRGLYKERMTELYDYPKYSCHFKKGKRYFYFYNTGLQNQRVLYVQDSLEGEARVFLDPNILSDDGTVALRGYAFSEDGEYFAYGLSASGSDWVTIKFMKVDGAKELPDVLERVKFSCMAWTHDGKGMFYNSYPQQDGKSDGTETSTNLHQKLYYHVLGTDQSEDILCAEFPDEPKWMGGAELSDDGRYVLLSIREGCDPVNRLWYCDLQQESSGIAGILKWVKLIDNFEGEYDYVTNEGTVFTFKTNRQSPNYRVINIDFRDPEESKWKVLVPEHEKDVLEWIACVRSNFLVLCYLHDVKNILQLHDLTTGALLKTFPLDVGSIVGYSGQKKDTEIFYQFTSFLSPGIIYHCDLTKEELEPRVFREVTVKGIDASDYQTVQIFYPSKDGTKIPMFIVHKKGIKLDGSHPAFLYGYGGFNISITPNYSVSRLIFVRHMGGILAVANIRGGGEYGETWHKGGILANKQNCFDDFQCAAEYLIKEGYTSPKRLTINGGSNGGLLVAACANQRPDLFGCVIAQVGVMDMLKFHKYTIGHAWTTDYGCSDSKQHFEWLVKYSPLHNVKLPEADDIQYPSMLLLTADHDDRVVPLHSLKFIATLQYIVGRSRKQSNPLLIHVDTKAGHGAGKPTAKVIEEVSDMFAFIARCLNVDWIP
inactive: [1] 0.006 | [2] 0.02 | [3] 0.013 | [4] -0.02 | [5] 0.03

PRPH isoform 2 (UniProt P41219)
Chain of UniProt P41219 (P41219 whole entry, looked up): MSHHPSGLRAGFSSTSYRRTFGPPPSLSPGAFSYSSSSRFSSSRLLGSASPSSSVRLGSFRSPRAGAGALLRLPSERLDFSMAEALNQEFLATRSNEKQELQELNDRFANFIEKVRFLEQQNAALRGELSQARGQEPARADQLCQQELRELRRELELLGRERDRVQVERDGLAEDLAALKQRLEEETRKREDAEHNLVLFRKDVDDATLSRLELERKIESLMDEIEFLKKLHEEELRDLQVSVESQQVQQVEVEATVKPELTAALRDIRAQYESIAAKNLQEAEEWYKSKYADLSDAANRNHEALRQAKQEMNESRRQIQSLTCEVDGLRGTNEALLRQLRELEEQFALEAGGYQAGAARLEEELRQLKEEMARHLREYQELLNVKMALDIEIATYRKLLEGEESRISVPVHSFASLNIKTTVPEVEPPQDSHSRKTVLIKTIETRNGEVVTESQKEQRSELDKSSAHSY
inactive: [1] 0.002 | [2] -0.006 | [3] 0.03 | [4] -0.059 | [5] 0.119

PPT2 isoform 3 (UniProt Q9UMR5)
Chain of UniProt Q9UMR5 (Q9UMR5 whole entry, looked up): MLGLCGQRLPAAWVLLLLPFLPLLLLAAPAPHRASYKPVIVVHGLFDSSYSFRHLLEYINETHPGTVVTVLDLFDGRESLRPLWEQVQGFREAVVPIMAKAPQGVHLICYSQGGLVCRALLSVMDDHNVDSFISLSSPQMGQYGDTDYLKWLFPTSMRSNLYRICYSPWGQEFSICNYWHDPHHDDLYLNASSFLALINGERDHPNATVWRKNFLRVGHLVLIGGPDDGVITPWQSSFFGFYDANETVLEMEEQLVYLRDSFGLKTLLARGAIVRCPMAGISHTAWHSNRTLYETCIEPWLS
inactive: [1] 0.01 | [2] -0.03 | [3] -0.046 | [4] -0.048 | [5] -0.08

PRKCSH (UniProt P14314)
inactive: [1] 0 | [2] -0.002 | [3] -0.017 | [4] 0.041 | [5] 0.021

PEX2 (UniProt P28328)
Chain of UniProt P28328 (P28328 whole entry, looked up): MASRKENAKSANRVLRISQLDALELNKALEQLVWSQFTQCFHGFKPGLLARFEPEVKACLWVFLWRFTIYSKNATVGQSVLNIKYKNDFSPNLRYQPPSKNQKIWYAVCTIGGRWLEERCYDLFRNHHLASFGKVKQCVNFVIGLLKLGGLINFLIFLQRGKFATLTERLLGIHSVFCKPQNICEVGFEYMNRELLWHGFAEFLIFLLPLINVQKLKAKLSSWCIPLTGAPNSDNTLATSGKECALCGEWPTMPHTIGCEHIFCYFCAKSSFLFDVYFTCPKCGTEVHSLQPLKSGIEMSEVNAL
inactive: [1] -0.243 | [2] 0.053 | [3] -0.048 | [4] 0.116 | [5] -0.365

PREP (UniProt H0Y5Y0)
inactive: [5] 0.086

PRKACB isoform 2 (UniProt P22694)
inactive: [1] -0.042 | [2] -0.004 | [3] -0.018 | [4] -0.009 | [5] 0.019

PFN1 (UniProt I3L3D5)
inactive: [1] 0.007 | [2] 0.065 | [5] 0.164

PLXND1 (UniProt Q9Y4D7)
Chain of UniProt Q9Y4D7 (Q9Y4D7 whole entry, looked up): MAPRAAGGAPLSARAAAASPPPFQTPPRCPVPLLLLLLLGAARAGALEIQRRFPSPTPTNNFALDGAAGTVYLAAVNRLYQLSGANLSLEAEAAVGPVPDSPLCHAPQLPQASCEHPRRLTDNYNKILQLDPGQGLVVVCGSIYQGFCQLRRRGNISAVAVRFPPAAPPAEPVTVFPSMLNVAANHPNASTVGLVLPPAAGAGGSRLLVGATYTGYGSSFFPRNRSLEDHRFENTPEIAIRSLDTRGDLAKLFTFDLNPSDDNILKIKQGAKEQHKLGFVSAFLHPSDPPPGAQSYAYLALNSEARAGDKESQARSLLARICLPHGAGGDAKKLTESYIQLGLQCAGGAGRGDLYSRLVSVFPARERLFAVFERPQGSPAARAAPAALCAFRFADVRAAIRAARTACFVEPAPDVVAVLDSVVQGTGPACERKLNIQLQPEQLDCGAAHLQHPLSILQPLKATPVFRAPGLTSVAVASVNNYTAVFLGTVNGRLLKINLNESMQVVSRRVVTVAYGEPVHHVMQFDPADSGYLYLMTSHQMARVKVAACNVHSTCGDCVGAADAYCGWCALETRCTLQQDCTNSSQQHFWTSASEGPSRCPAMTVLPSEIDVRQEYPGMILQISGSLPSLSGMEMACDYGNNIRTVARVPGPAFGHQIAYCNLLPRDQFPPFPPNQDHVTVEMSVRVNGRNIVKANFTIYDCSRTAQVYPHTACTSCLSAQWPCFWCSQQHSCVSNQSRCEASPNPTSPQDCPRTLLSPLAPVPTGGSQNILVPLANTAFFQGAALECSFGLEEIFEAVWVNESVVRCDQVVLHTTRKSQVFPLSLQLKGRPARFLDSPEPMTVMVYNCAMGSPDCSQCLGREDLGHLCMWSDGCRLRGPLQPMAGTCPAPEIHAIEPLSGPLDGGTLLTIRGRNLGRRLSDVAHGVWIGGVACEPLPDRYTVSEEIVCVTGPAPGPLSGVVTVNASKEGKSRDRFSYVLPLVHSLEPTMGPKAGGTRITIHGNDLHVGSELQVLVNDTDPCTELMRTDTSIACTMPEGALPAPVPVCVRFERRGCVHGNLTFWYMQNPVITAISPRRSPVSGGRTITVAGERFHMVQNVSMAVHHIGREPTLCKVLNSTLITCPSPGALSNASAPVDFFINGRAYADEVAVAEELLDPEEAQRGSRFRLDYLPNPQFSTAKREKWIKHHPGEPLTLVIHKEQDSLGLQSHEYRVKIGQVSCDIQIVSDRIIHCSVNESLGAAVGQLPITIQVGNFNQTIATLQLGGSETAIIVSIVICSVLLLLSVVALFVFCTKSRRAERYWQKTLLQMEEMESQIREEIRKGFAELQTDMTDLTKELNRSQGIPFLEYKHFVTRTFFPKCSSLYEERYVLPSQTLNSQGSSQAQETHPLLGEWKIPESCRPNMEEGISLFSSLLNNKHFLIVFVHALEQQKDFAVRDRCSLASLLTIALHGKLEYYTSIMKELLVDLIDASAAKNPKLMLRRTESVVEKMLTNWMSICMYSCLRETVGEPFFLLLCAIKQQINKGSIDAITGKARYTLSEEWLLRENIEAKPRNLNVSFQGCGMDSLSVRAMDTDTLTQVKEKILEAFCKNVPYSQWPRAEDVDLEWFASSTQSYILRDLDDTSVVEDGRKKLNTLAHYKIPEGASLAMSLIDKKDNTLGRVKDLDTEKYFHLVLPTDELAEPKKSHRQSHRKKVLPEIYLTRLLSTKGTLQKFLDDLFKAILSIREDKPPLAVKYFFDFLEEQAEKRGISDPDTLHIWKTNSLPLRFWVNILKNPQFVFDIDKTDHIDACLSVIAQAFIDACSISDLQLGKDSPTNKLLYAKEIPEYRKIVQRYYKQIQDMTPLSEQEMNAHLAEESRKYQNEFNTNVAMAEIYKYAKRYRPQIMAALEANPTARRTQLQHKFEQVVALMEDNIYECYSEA
inactive: [1] -0.039 | [2] 0.082 | [4] 0.029

PCBP2 isoform 8 (UniProt Q15366)
Chain of UniProt Q15366 (Q15366 whole entry, looked up): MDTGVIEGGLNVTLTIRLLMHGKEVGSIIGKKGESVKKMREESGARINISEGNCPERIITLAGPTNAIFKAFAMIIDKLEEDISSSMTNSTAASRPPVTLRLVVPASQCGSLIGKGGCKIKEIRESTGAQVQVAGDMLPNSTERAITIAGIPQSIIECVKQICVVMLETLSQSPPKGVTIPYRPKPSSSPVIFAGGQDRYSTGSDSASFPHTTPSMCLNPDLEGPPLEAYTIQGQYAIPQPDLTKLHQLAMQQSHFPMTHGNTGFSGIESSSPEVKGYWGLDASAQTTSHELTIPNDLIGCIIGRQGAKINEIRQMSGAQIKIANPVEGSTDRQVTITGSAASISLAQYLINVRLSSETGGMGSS
inactive: [1] 0.098 | [2] 0.065 | [3] -0.038 | [4] -0.044 | [5] -0.101

PHGDH, A0A286YFE1
inactive: [1] 0.061 | [2] -0.111 | [4] -0.095
